Experimental data reported in the antibiotic and cytotoxicity screens of Wong et al. (2023).
The campaign covered roughly 39,000 compounds. About 1,500 (3.8%) were called active. This is one part of a sample in which actives are shown more often than they occur.

The molecules below were run on HSkMC (human skeletal muscle cells) (assay: cytotoxicity call (relative viability < 0.9)). Conditions: 10 µM.
In the case of `CC(C)NC(=O)N(C)C[C@@H]1Oc2ccc(NC(=O)C3CCCCC3)cc2C(=O)N([C@H](C)CO)C[C@@H]1C`, the cytotoxicity call is reported as “inactive”. For `COc1ccc(NC(=O)N(C)C[C@@H]2Oc3c(NC(=O)C4CCOCC4)cccc3C(=O)N([C@@H](C)CO)C[C@@H]2C)cc1`, the cytotoxicity call was “inactive”. With `C[C@@H]1CN([C@H](C)CO)C(=O)c2cc(NC(=O)CCCN(C)C)ccc2O[C@H]1CN(C)Cc1ccncc1` the cytotoxicity call was “inactive”. In the case of `C[C@H]1CCCCO[C@@H](CN(C)C(=O)Nc2ccc3c(c2)OCO3)[C@@H](C)CN([C@@H](C)CO)C(=O)c2cc(NS(=O)(=O)c3cccs3)ccc2O1`, the cytotoxicity call is reported as “inactive”. In the case of `CCC(=O)OCN1C(=O)C=CC1=O`, the cytotoxicity call is reported as “inactive”. In the case of `C[C@@H]1CN([C@@H](C)CO)C(=O)Cc2cc(NC(=O)Nc3ccc(C(F)(F)F)cc3)ccc2O[C@H]1CN(C)Cc1ccc(-c2ccccc2)cc1`, the cytotoxicity call is reported as “active”. `C[C@H](CO)N1C[C@H](C)[C@H](CN(C)Cc2ccc(C(F)(F)F)cc2)OCCCC[C@H](C)Oc2ccc(NS(C)(=O)=O)cc2C1=O` was tested, and the cytotoxicity call was “inactive”. In the case of `C[C@@H]1CCCCO[C@H](CN(C)Cc2ccc(Cl)c(Cl)c2)[C@@H](C)CN([C@@H](C)CO)C(=O)c2cc(NS(=O)(=O)c3ccccc3)ccc2O1`, the cytotoxicity call is reported as “active”. `C[C@@H]1CN([C@H](C)CO)C(=O)Cc2cc(NS(=O)(=O)c3ccc(Cl)cc3)ccc2O[C@@H]1CN(C)Cc1ccc(C(F)(F)F)cc1` was tested, and the cytotoxicity call was “active”. In the case of `Cc1noc(C)c1S(=O)(=O)Nc1ccc2c(c1)C(=O)N([C@H](C)CO)C[C@@H](C)[C@@H](CN(C)S(C)(=O)=O)OCCCC[C@H](C)O2`, the cytotoxicity call is reported as “inactive”. With `COc1ccc(NC(=O)N(C)C[C@@H]2Oc3ccc(NS(=O)(=O)c4c(C)noc4C)cc3CC(=O)N([C@@H](C)CO)C[C@H]2C)cc1` the cytotoxicity call was “inactive”. With `C[C@H]1CN([C@@H](C)CO)C(=O)c2cc(NC(=O)CCN3CCOCC3)ccc2O[C@H]1CN(C)S(=O)(=O)c1ccc(F)cc1` the cytotoxicity call was “inactive”. In the case of `CO[C@H]1CN(C)C(=O)c2ccc(NS(=O)(=O)CC(F)(F)F)cc2OC[C@H](C)N(C(=O)NC(C)C)C[C@H]1C`, the cytotoxicity call is reported as “inactive”. With `C[C@H]1CN([C@@H](C)CO)C(=O)c2ccccc2-c2ccccc2CO[C@H]1CN(C)Cc1ccc(Cl)c(Cl)c1` the cytotoxicity call was “active”. In the case of `C[C@@H]1CN([C@@H](C)CO)C(=O)Cc2cc(NC(=O)Nc3cccc4ccccc34)ccc2O[C@@H]1CN(C)CC1CCCCC1`, the cytotoxicity call is reported as “inactive”. `CCOC(=O)c1c(CN2CCN(Cc3ccccc3)CC2)n(-c2ccccc2)c2cc(Br)c(O)cc12` was tested, and the cytotoxicity call was “inactive”. `COc1ccc(S(=O)(=O)Nc2ccc3c(c2)C(=O)N([C@@H](C)CO)C[C@@H](C)[C@@H](CN(C)Cc2ccc(C(=O)O)cc2)OCCCC[C@H](C)O3)cc1` was tested, and the cytotoxicity call was “inactive”. With `COc1ccc(NC(=O)N(C)C[C@@H]2Oc3c(NC(=O)Nc4cccc5ccccc45)cccc3C(=O)N([C@@H](C)CO)C[C@@H]2C)cc1` the cytotoxicity call was “inactive”. In the case of `Cc1cc(C(=O)Nc2cccc3c2O[C@@H](CN(C)S(C)(=O)=O)[C@@H](C)CN([C@@H](C)CO)C3=O)n(C)n1`, the cytotoxicity call is reported as “inactive”. For `COc1ccccc1C#Cc1ccc2c(c1)O[C@@H](CN(C)Cc1cccnc1)[C@H](C)CN([C@@H](C)CO)S2(=O)=O`, the cytotoxicity call was “active”. For `CC(N)O.Cc1cc(CC(C)CC(C)(C)C)n(O)c(=O)c1` (configuration not stated), the cytotoxicity call was “inactive”. For `COc1ccc(NC(=O)Nc2cccc3c2O[C@H](CN(C)Cc2ccc(Cl)c(Cl)c2)[C@@H](C)CN([C@@H](C)CO)C3=O)cc1`, the cytotoxicity call was “active”. `CCOC(=O)[C@H]1C/C=C/C[C@H](C(=O)OCC)C(=O)O[C@H]2[C@@H](OC)O[C@H](CO)[C@@H](OC(=O)Nc3ccccc3)[C@@H]2OC1=O` was tested, and the cytotoxicity call was “inactive”. With `C[C@@H]1CCCCO[C@H](CN(C)C(=O)c2ccncc2)[C@H](C)CN([C@H](C)CO)C(=O)c2cc(NC(=O)C3CCCCC3)ccc2O1` the cytotoxicity call was “inactive”. For `C[C@@H]1CC=CC[C@H](c2ccc3c(c2)OCO3)NC(=O)[C@@H](Cc2ccccc2)N(C)C(=O)c2ccccc2O1`, the cytotoxicity call was “inactive”. For `CC1=CC[C@H](C(C)(C)O)CC1`, the cytotoxicity call was “inactive”. `COc1ccc(NC(=O)Nc2ccc3c(c2)CC(=O)N([C@@H](C)CO)C[C@@H](C)[C@H](CN(C)Cc2ccc(Cl)c(Cl)c2)O3)cc1` was tested, and the cytotoxicity call was “inactive”. In the case of `C[C@@H]1CCCCO[C@@H](CN(C)C(=O)Nc2ccc(C(F)(F)F)cc2)[C@@H](C)CN([C@H](C)CO)C(=O)c2cc(NC(=O)CCCCCC(=O)Nc3ccccc3N)ccc2O1`, the cytotoxicity call is reported as “inactive”. `O=C1C(=O)N(C[C@@H](O)COc2cccc3ccccc23)C(=O)C(=O)N1C[C@@H](O)COc1cccc2ccccc12` was tested, and the cytotoxicity call was “inactive”. `O=c1/c(=C/c2cccc(Cl)c2)c2cccc3cccc1c32` was tested, and the cytotoxicity call was “inactive”. In the case of `C[C@@H]1CCCCO[C@H](CN(C)C(=O)Nc2ccc(F)cc2)[C@@H](C)CN([C@H](C)CO)C(=O)c2cc(NC(=O)Nc3cccc4ccccc34)ccc2O1`, the cytotoxicity call is reported as “inactive”. With `C[C@@H]1CN([C@@H](C)CO)C(=O)c2cc(NS(=O)(=O)c3ccc(Cl)cc3)ccc2O[C@@H]1CN(C)Cc1ccc(C(F)(F)F)cc1` the cytotoxicity call was “active”. With `C[C@@H]1CN([C@@H](C)CO)S(=O)(=O)c2ccc(C#CC3CC3)cc2O[C@@H]1CN(C)C(=O)c1cccc(F)c1` the cytotoxicity call was “inactive”. In the case of `COc1ccc(NC(=O)Nc2ccc3c(c2)CC(=O)N([C@H](C)CO)C[C@@H](C)[C@@H](CN(C)Cc2ccc(Oc4ccccc4)cc2)O3)cc1`, the cytotoxicity call is reported as “inactive”. In the case of `CCOC(=O)[C@H]1C/C=C/C[C@H](C(=O)OCC)C(=O)O[C@H]2[C@@H](OC)O[C@H](CO)[C@@H](OC(=O)Nc3ccc4c(c3)OCO4)[C@@H]2OC1=O`, the cytotoxicity call is reported as “active”. With `CC(C)NC(=O)N(C)C[C@@H]1Oc2ccc(NS(=O)(=O)c3ccc(F)cc3)cc2CC(=O)N([C@H](C)CO)C[C@@H]1C` the cytotoxicity call was “inactive”. `C[C@H](CO)N1C[C@H](C)[C@@H](CN(C)C(=O)c2ccc3c(c2)OCO3)Oc2ncc(C#CCN(C)C)cc2C1=O` was tested, and the cytotoxicity call was “inactive”. `NC(=O)NCC#Cc1ccc2c(c1)[C@]1(C(=O)N2)[C@H](C(=O)N2CCN(c3ncccn3)CC2)[C@H]2C(=O)O[C@H](c3ccccc3)[C@H](c3ccccc3)N2[C@@H]1c1ccc(OCCO)cc1` was tested, and the cytotoxicity call was “inactive”. With `Cc1ccc(-c2ccc3c(c2)O[C@H](CN(C)C(=O)Nc2ccc(C(F)(F)F)cc2)[C@H](C)CN([C@H](C)CO)S3(=O)=O)cc1` the cytotoxicity call was “inactive”. For `C=C(NC(=O)C(=C)NC(=O)c1csc(C2=N[C@H]3c4csc(n4)[C@H]4NC(=O)c5csc(n5)[C@H](C(C)(O)[C@@H](C)O)NC(=O)[C@H]5CSC(=N5)C(=CC)NC(=O)[C@H]([C@@H](C)O)NC(=O)c5csc(n5)[C@]3(CC2)NC(=O)[C@H](C)NC(=O)C(=C)NC(=O)[C@H](C)NC(=O)[C@H]([C@H](C)CC)N[C@@H]2C=Cc3c([C@H](C)O)cc(nc3[C@H]2O)C(=O)O[C@@H]4C)n1)C(N)=O` (some centres not stated), the cytotoxicity call was “active”. With `C=CC[C@H](CC(=O)N[C@@H](CO)Cc1ccccc1)C(=O)N[C@@H](COC(=O)[C@@H](CC=C)Cc1ccc(F)cc1)Cc1c[nH]c2ccccc12` the cytotoxicity call was “inactive”. With `C[C@H](CO)N1C[C@H](C)[C@H](CN(C)C(=O)Nc2ccc(F)cc2)OCCCC[C@H](C)Oc2ccc(NC(=O)C3CCCCCC3)cc2C1=O` the cytotoxicity call was “inactive”. For `Cc1noc(C)c1S(=O)(=O)N(C)C[C@H]1OCCCC[C@@H](C)Oc2ccc(NC(=O)Nc3ccccc3)cc2C(=O)N([C@@H](C)CO)C[C@@H]1C`, the cytotoxicity call was “inactive”. With `C[C@@H]1CN([C@@H](C)CO)C(=O)c2c(c3ccccc3n2C)-c2ccccc2CO[C@@H]1CN(C)C(=O)Nc1cccc(Cl)c1Cl` the cytotoxicity call was “inactive”. In the case of `O=C(C[C@H]1CC[C@H]2[C@@H](COC[C@@H](O)CN2S(=O)(=O)c2ccccc2)O1)N1CCc2ccccc2C1`, the cytotoxicity call is reported as “inactive”. `C[C@@H]1O[C@@H](O[C@@H]2[C@@H](O)[C@@H](O[C@@H]3O[C@@H](CO)[C@H](O)[C@H]3O)[C@H](OC(=O)[C@]34CCC(C)(C)C[C@H]3C3=CC[C@H]5[C@@]6(C)C[C@H](O)[C@H](O[C@@H]7O[C@@H](C)[C@H](O)[C@@H](O[C@@H]8OC[C@@H](O)[C@H](O)[C@H]8O[C@@H]8O[C@H](CO)[C@@H](O)[C@H](O)[C@H]8O)[C@H]7O)[C@@](C)(CO)[C@@H]6CC[C@@]5(C)[C@]3(C)C[C@H]4O)O[C@H]2C)[C@H](O)[C@H](O)[C@H]1O` was tested, and the cytotoxicity call was “inactive”. In the case of `C[C@@H]1CN([C@@H](C)CO)C(=O)c2cc(NC(=O)CCCN(C)C)ccc2O[C@@H](C)CCCCO[C@H]1CN(C)CC1CCCCC1`, the cytotoxicity call is reported as “inactive”. `C[C@H](CO)N1C[C@H](C)[C@H](CN(C)C(=O)Nc2ccc(C(F)(F)F)cc2)Oc2c(NC(=O)Nc3ccc(C(F)(F)F)cc3)cccc2C1=O` was tested, and the cytotoxicity call was “active”. `COc1ccc(S(=O)(=O)N(C)C[C@@H]2OCc3cn(nn3)CCCC(=O)N([C@H](C)CO)C[C@@H]2C)cc1` was tested, and the cytotoxicity call was “inactive”. In the case of `C[C@@H]1CN([C@@H](C)CO)C(=O)c2cc(NC(=O)Nc3ccc4c(c3)OCO4)ccc2O[C@@H](C)CCCCO[C@H]1CN(C)Cc1ccc(C(F)(F)F)cc1`, the cytotoxicity call is reported as “inactive”. `C[C@@H]1CCCCO[C@H](CN(C)C(=O)c2ccccc2)[C@@H](C)CN([C@@H](C)CO)C(=O)c2cc(NC(=O)Nc3ccc(F)cc3)ccc2O1` was tested, and the cytotoxicity call was “inactive”. In the case of `COc1ccc(S(=O)(=O)N[C@H]2C=C[C@H](CC(=O)N3CCC(Cc4ccccc4)CC3)O[C@@H]2CO)cc1`, the cytotoxicity call is reported as “inactive”. `C=CC[C@@H](CC(=O)N(CCO)Cc1ccccc1)C(=O)NC[C@@H](OC(=O)[C@@H](CC=C)Cc1ccc(F)cc1)c1ccccc1` was tested, and the cytotoxicity call was “inactive”. In the case of `Cc1c2oc3c(C)ccc(C(=O)N[C@@H]4C(=O)N[C@@H](C(C)C)C(=O)N5CCC[C@H]5C(=O)N(C)CC(=O)N(C)[C@@H](C(C)C)C(=O)O[C@@H]4C)c3nc-2c(C(=O)N[C@@H]2C(=O)N[C@@H](C(C)C)C(=O)N3CCC[C@H]3C(=O)N(C)CC(=O)N(C)[C@@H](C(C)C)C(=O)O[C@@H]2C)c(N)c1=O`, the cytotoxicity call is reported as “inactive”. `C[C@H](CO)N1C[C@H](C)[C@@H](CN(C)C(=O)Nc2cccc3ccccc23)Oc2c(NC(=O)Nc3ccccc3)cccc2C1=O` was tested, and the cytotoxicity call was “inactive”. For `Cc1noc(C)c1S(=O)(=O)Nc1cccc2c1O[C@@H](CN(C)C(=O)Nc1ccc3c(c1)OCO3)[C@@H](C)CN([C@@H](C)CO)C2=O`, the cytotoxicity call was “inactive”. In the case of `Cc1ccc(Nc2nnc(-c3ccccc3)c3ccccc23)cc1`, the cytotoxicity call is reported as “inactive”. `COc1ccc(S(=O)(=O)N[C@H]2C=C[C@H](CC(=O)NCCc3ccncc3)O[C@H]2CO)cc1` was tested, and the cytotoxicity call was “inactive”. With `O=C(CN1CCOCC1)NCC[C@H]1CC[C@H](NC(=O)c2ccccc2F)[C@@H](CO)O1` the cytotoxicity call was “inactive”. In the case of `CO[C@@H]1CN(C)C(=O)c2ccc(NC(=O)C3CC3)cc2OC[C@@H](C)N(C(=O)Cc2ccccn2)C[C@@H]1C`, the cytotoxicity call is reported as “inactive”. In the case of `C[C@H](CO)N1C[C@H](C)[C@@H](CN(C)S(=O)(=O)c2ccc(F)cc2)Oc2ccc(NS(=O)(=O)c3ccc(F)cc3)cc2CC1=O`, the cytotoxicity call is reported as “inactive”. `C[C@H]1CN([C@@H](C)CO)C(=O)Cc2cc(NC(=O)C3CC3)ccc2O[C@H]1CN(C)S(=O)(=O)c1ccc(F)cc1` was tested, and the cytotoxicity call was “inactive”. For `CNC(=O)CN1CCOC[C@]2(CCCN(C(C)=O)C2)C1`, the cytotoxicity call was “inactive”. `C[C@H]1CN([C@@H](C)CO)C(=O)c2cc(NC(=O)CCCN(C)C)ccc2O[C@@H]1CN(C)Cc1ccc(Oc2ccccc2)cc1` was tested, and the cytotoxicity call was “inactive”. `Cc1noc(C)c1S(=O)(=O)Nc1ccc2c(c1)C(=O)N([C@@H](C)CO)C[C@@H](C)[C@@H](CN(C)CC1CCCCC1)OCCCC[C@H](C)O2` was tested, and the cytotoxicity call was “inactive”. `COc1ccc(NC(=O)N(C)C[C@H]2Oc3c(NC(=O)Nc4ccc(C(F)(F)F)cc4)cccc3C(=O)N([C@@H](C)CO)C[C@@H]2C)cc1` was tested, and the cytotoxicity call was “active”. `C[C@@H]1CN([C@@H](C)CO)C(=O)c2cc(NC(=O)Nc3ccccc3)ccc2O[C@H]1CN(C)Cc1ccc(Oc2ccccc2)cc1` was tested, and the cytotoxicity call was “inactive”.
